Where “and” joins values, the source holds several entries; their conditions need not be identical. Equal entries are not always repeated. Results filed as inconclusive are left out. Where a structure was tested more than once in an assay, its records may differ in their call. Calls of active or inactive are those of the source. Unless noted, calls come from the whole dose curve; as a rule, active = well fitted curve in the direction sought with a large enough effect; inconclusive = small, poorly fitted or top-dose-only effect, or another doubt; inactive = no such curve, though single readings can be large; an effect the other way counts as inactive or inconclusive.
Legend:
[1] = Cell Viability - BJ (AID 421; calls by dose curve;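 note: potency is the fitted concentration of half-maximal effect; cells exposed to compound for 40 hours at 37 °C before readout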); conditions: BJ fibroblast viability, qHTS
Outline: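 Cytotoxicity as drop in intracellular ATP (CellTiter-Glo, 20 min RT) after 40 hr compound exposure of BJ fibroblasts at 37 °C. Titrations scaled between DMSO and 100 uM tamoxifen, Hill-fitted for AC50.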

[2] = Cell Viability - Jurkat (AID 426;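 active = dose-dependent loss of cell ATP signal giving a full or clear fitted curve, ranked by lower potency value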;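 note: potency is the fitted concentration of half-maximal effect; cells exposed to compound for 40 hours at 37 °C before ATP read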); conditions: qHTS
Outline: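 Cells of the human T-cell leukemia line Jurkat (E6-1) are seeded at 5000 per well, treated with compound across a concentration range for 40 hours at 37 °C, then lysed with CellTiter-Glo; luminescence reports ATP.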

[3] = Cell Viability - Hek293 (AID 427;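 active = compounds whose dose-response curve shows a full or clear partial loss of cell viability, called from curve shape rather than a numeric limit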;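 note: potency is the fitted concentration of half-maximal effect; cells exposed to compound for 40 hours at 37 °C before reading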); conditions: qHTS
Outline: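 Luminescent ATP content (CellTiter-Glo, 20 min at room temperature) was measured after a 40 hr, 37 °C compound exposure of HEK293 cells. AC50 values came from Hill-equation fits of qHTS concentration-response data normalized to DMSO and 100 uM tamoxifen.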

[4] = Cell Viability - HepG2 (AID 433; calls by dose curve;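 note: potency is the fitted concentration of half-maximal effect; potency for ATP loss meaning cytotoxicity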); conditions: qHTS
Outline: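 Read-out is luciferase-based quantitation of cellular ATP as a measure of viable HepG2 cells after 40 h treatment at 37 °C. Signal decrease is scaled between DMSO-only and 100 uM tamoxifen controls, with AC50 fitted by the Hill equation.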

[5] = Cell Viability - SK-N-SH (AID 435; calls by dose curve;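 note: potency is the fitted concentration of half-maximal effect; compound exposure lasted 40 h at 37 °C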); conditions: SK-N-SH neuroblastoma cell viability qHTS
Outline: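 Luminescent ATP signal served as the viability read-out after 40 hours of compound treatment of human neuroblastoma SK-N-SH cells. Concentration-response data, scaled between DMSO and 100 uM tamoxifen, gave AC50 values by standard Hill modeling.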

[6] = target: Mitogen-activated protein kinase 10 (Mus musculus) (UniProt Q61831); experiment: JNK3 AlphaScreen Assay (AID 530; active = well fitted curve in either direction with a large enough effect, not every such curve was filed as active;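 note: kinase came from lysate of stimulated human HepG2 cells; signal reports phosphorylation of biotinylated GST-cJun 1-79 at Ser73 with 10 µM ATP; % is set by controls: 0 for no effect and ±100 for the full control effect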); conditions: JNK3 lysate, c-Jun phosphorylation; series mostly up to 57.1 µM
Outline: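 qHTS titrations with 15 min compound pre-incubation before adding ATP (10 uM final). Read-out: AlphaScreen of Ser73-phosphorylated biotin-GST-cJun using HepG2 lysate JNK3 activated by IL-1β and TNFα.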

[7] = Cell Viability - N2a (AID 540); conditions: N2a mouse neuroblastoma cell viability; at 92.2 µM (top of the series);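 note: cells exposed to compound for 40 h at 37 °C; plate controls were DMSO alone for no effect and tamoxifen control for full effect; nearly all actives have a fitted effect of over 45% in size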
Outline: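 Cytotoxicity was scored as loss of cellular ATP in N2a cells, a mouse neuroblastoma line. Compounds are applied in a qHTS concentration series for 40 hr at 37 °C.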

[8] = Cell Viability - NIH 3T3 (AID 541); conditions: NIH 3T3 cell viability, qHTS; activity change, negative = cytotoxicity: at 92.2 µM (top of the series);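 note: plate controls were DMSO alone for no effect and tamoxifen positive control for full effect; nearly all actives have a fitted effect of over 25% in size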
Outline: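 Cells seeded at 1000/well, rested 5 hr at 37 °C, then dosed and incubated 40 hr at 37 °C. CellTiter-Glo added, 20 min room temperature, luminescence read. AC50 by Hill fit.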

[9] = Cell Viability - HUV-EC-C (AID 542); conditions: HUV-EC-C endothelial cell viability, qHTS; series mostly up to 92.2 µM; note: % is set by controls: 0 for no effect and ±100 for the full control effect; nearly all actives have a fitted effect of over 35% in size
Outline: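 Cells were seeded at 1000 per well and incubated 5 hr at 37 °C before compound addition. After 40 hr at 37 °C, CellTiter-Glo reagent was added for 20 min and luminescence read. AC50 values came from Hill-equation modelling.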

[10] = Cell Viability - Renal Proximal Tubule (AID 545); conditions: renal proximal tubule cells viability, at 91.7 µM (top of the series); note: nearly all actives have a fitted effect of over 40% in size
Outline: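 Luminescent ATP signal (CellTiter-Glo) served as the viability read-out after 40 hr compound exposure of freshly isolated rat proximal tubule cells at 37 °C. Concentration-dependent ATP loss was fitted with the Hill equation to give AC50.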

[11] = Cell Viability - Mesenchymal (AID 546); conditions: mesenchymal cells viability, qHTS; series mostly up to 91.7 µM;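 note: cells exposed to compound for 40 hours before reading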
Outline: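 CellTiter-Glo luminescence (intracellular ATP, 20 min room temperature) after 40 hr compound exposure at 37 °C of 1000 glomerulus-derived human kidney mesenchymal cells/well; AC50 values obtained by fitting qHTS concentration-response data to the Hill equation.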

[12] = Cellular Toxicity (caspase-3) Jurkat (AID 655); conditions: Jurkat caspase-3 activation, luminescence, DMSO = 0%, tamoxifen = 100%; at 92.2 µM (top of the series);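 note: cells exposed to compound for 16 h at 37 °C before reading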
Outline: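 5000 Jurkat cells/well; compound 16 hr, 37 °C; Caspase-Glo 3/7 added, 20 min RT; luminescence read. Norm: DMSO = 0%, tamoxifen 100 uM = 100%. AC50, Hill model.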

[13] = Cellular Toxicity (caspase-3) HUV-EC-C (AID 656); conditions: HUV-EC-C cells, caspase-3 activation (apoptosis), vehicle = 0, 100 µM tamoxifen = 100%; series mostly up to 92.2 µM
Outline: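 qHTS; HUV-EC-C, 1000 cells/well; 5 hr settle, 16 hr cmpd, 37°C; Caspase-Glo 3/7, 20 min RT; luminescence. Norm: DMSO = 0%, tamoxifen 100 uM = 100%. Hill-fit AC50.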

[14] = Cellular Toxicity (caspase-3) SHSY5Y (AID 657); conditions: SH-SY5Y caspase-3 activation, DMSO zero, 10 µM staurosporine = 100%; series mostly up to 91.7 µM;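 note: cells exposed to compound for 16 hours at 37 °C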
Outline: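 qHTS, SH-SY5Y, 1500 cells/well, 5 h pre-incubation 37 °C; compound 16 h 37 °C; Caspase-Glo 3/7 1 h RT; luminescence. Norm.: DMSO = 0, 10 uM staurosporine = 100%. Hill fit → AC50.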

[15] = Cellular Toxicity (caspase-3) Renal Proximal Tubule (AID 667); conditions: renal proximal tubule cells, at 91.7 µM (top of the series);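 note: cells exposed to compound for 16 hours at 37 °C before detection; 0% = DMSO basal and 100% = 10 µM staurosporine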
Outline: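 AC50 derived by standard Hill fit of concentration-response data, normalized between DMSO basal and 10 uM staurosporine as 100% stimulation. Cells: primary rat kidney proximal tubule, 16 h treatment at 37 °C.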

[16] = target: Cytochrome P450 3A4 (Homo sapiens) (UniProt P08684); experiment: qHTS Assay for Inhibitors and Substrates of Cytochrome P450 3A4 (AID 884); conditions: recombinant CYP3A4, Luciferin-PPXE luminescence; series mostly up to 57.1 µM; note: nearly all actives have a fitted effect of over 50% in size; note: potency is the fitted concentration of half-maximal effect
Chain of Cytochrome P450 3A4 (Homo sapiens) (P08684 whole entry, looked up): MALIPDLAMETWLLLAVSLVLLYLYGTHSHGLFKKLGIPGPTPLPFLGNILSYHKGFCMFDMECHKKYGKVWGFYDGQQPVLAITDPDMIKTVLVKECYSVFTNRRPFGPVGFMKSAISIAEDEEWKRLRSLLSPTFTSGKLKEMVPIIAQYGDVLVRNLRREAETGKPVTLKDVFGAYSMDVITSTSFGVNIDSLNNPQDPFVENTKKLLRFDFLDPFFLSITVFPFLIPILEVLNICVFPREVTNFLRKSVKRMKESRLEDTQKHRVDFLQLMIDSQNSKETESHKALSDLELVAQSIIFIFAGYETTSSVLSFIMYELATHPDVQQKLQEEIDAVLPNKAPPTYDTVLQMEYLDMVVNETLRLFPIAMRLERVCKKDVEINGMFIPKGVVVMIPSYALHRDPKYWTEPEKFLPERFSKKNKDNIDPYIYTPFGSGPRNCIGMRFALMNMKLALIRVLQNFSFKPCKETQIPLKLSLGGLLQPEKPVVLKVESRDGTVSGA
Outline: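 Luminescent readout of luciferin produced by CYP3A4 (20 nM) dealkylation of Luciferin-PPXE, 25 uM (its KM). NADPH-driven reaction ran 60 min at RT after 10 min compound preincubation; data scaled to 57 uM ketoconazole as 100% inhibition.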

[17] = qHTS assay for small molecule agonists of retinoid X receptor alpha signaling (AID 588544); conditions: HEK293T RXRa-UAS-bla, beta-lactamase reporter, 18 h; 530 nm emission
[18] = qHTS assay for small molecule disruptors of the mitochondrial membrane potential - 1 hr assay (AID 651754; calls by dose curve; note: % is set by controls: 0 for no effect and ±100 for the full control effect; nearly all actives have a fitted effect of over 35% in size); conditions: series mostly up to 92.2 µM
Outline: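 Loss of mitochondrial potential shifts the cationic dye from red mitochondrial aggregates to green cytoplasmic monomers. Cells (HepG2) are treated with compound for 1 hr before a 30 min dye incubation at 37C.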

[19] = qHTS assay for small molecule disruptors of the mitochondrial membrane potential - 5 hr assay (AID 651755; calls by dose curve; note: % is set by controls: 0 for no effect and ±100 for the full control effect; nearly all actives have a fitted effect of over 40% in size); conditions: JC-1-type ratio dye; series mostly up to 92.2 µM
Outline: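 Membrane-potential dye readout: red aggregate (540 ex/590 em) versus green monomer (490 ex/535 em) fluorescence after 30 min dye loading, following 5 hr compound exposure at 37C of overnight-plated HepG2 cells.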

[20] = target: Peroxisome proliferator-activated receptor alpha (Homo sapiens) (UniProt Q07869); experiment: qHTS assay for small molecule agonists of the peroxisome proliferator-activated receptor alpha (PPARalpha) signaling pathway (AID 651778); conditions: PathHunter PPARalpha complementation, chemiluminescence, 6 h; stronger effect = higher value; note: % of control where 0% means no effect
Chain of Peroxisome proliferator-activated receptor alpha (Homo sapiens) (Q07869 whole entry, looked up): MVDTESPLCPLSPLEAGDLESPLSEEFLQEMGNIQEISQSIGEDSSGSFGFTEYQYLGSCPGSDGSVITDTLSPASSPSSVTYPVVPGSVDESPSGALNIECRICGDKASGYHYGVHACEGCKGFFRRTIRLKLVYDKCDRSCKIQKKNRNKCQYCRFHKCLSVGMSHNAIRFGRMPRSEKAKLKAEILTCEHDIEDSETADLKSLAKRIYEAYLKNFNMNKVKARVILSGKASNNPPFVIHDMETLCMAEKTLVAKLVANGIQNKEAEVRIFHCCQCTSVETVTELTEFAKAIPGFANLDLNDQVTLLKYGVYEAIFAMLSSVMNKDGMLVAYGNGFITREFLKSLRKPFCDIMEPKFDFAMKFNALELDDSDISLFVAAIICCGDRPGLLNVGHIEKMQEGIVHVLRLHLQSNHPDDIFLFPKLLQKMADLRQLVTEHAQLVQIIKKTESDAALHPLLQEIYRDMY
Outline: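 Chemiluminescence from complemented enzyme reported PPARalpha activation in cells after 6 hr of compound treatment at 37 C. The detection reagent was incubated for 60 min at room temperature, and compounds were scored as agonists.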

[21] = primary cells of rat origin unless noted
[22] = primary cells freshly taken from rat, solvent-only wells 0%, staurosporine 100% unless noted

CCOc1ccc(N)cc1
inactive: Potency [1] > 92 µM | Potency [2] > 92 µM | Potency [3] > 92 µM | Potency [4] > 92 µM | Potency [5] > 92 µM | outcome [6] | activity change, negative = cytotoxicity [7] -4.95% | activity change, negative = cytotoxicity [8] -11.8% | Potency [9] | activity change, negative = cytotoxicity [10, 21] -1.23% | outcome [11] | caspase-3 activation [12] -0.901% | outcome [13] | outcome [14] | caspase-3 activation [15, 22] -17.4% | Potency [16] | Potency [18] | Potency [19] | max response [20] 3.04%
-1.09%: max response [17]

Nc1ccccc1Cl
inactive: Potency [1] > 92 µM | Potency [2] > 92 µM | Potency [3] > 92 µM | Potency [4] > 92 µM | Potency [5] > 92 µM | outcome [6] | activity change, negative = cytotoxicity [7] 0.502% | activity change, negative = cytotoxicity [8] -1.33% | Potency [9] | activity change, negative = cytotoxicity [10, 21] 6.03% | outcome [11] | caspase-3 activation [12] -0.675% | outcome [13] | outcome [14] | caspase-3 activation [15, 22] 2.73% | Potency [16] | Potency [18] | Potency [19] | max response [20] -2.66%
-4.32%: max response [17]

CCSC(=O)Cl
-20.5%: max response [17]
inactive: Potency [1] > 92 µM | Potency [2] > 92 µM | Potency [3] > 92 µM | Potency [4] > 92 µM | Potency [5] > 92 µM | outcome [6] | activity change, negative = cytotoxicity [7] 2.21% | activity change, negative = cytotoxicity [8] -9.03% | Potency [9] | activity change, negative = cytotoxicity [10, 21] -4.42% | outcome [11] | caspase-3 activation [12] -0.54% | outcome [13] | outcome [14] | caspase-3 activation [15, 22] 8.48% | Potency [16] | Potency [18] | Potency [19] | max response [20] 0.356%

CN1C2CC3CC1C(O3)C2O (centres undefined)
inactive: Potency [16]

O=NN(CCO)CCO
-8.04%: max response [17]
inactive: Potency [1] > 92 µM | Potency [2] > 92 µM | Potency [3] > 92 µM | Potency [4] > 92 µM | Potency [5] > 92 µM | outcome [6] | activity change, negative = cytotoxicity [7] -10.5% | activity change, negative = cytotoxicity [8] -23.2% | Potency [9] | activity change, negative = cytotoxicity [10, 21] -10.4% | outcome [11] | caspase-3 activation [12] -1.33% | outcome [13] | outcome [14] | caspase-3 activation [15, 22] 4.45% | Potency [16] | Potency [18] | Potency [19] | max response [20] -4.3%

Cc1ccccc1N
inactive: Potency [1] > 92 µM | Potency [2] > 92 µM | Potency [3] > 92 µM | Potency [4] > 92 µM | Potency [5] > 92 µM | outcome [6] | activity change, negative = cytotoxicity [7] -19.6% and 1.37% | activity change, negative = cytotoxicity [8] -25.3% and -5.05% | Potency [9] | activity change, negative = cytotoxicity [10] -0.93% | activity change, negative = cytotoxicity ([10]; primary cells of rat origin) -4.73% | outcome [11] | caspase-3 activation [12] 11.5% and 2.29% | outcome [13] | outcome [14] | caspase-3 activation [15] -5.94% | caspase-3 activation ([15]; primary cells freshly taken from rat, solvent-only wells 0%, staurosporine 100%) 22.1% | Potency [18] | Potency [19] | max response [20] -4.65% and -3.69%
1.21% and 0.728%: max response [17]
inactive and 25.1 µM (active): Potency [16]

CC(=O)[O-].CC(=O)[O-].O.O.O.[Pb+2]
-8.91% and -19.7%: max response [17]
inactive: Potency [1] > 92 µM | Potency [2] > 92 µM | Potency [3] > 92 µM | Potency [4] > 92 µM | Potency [5] > 92 µM | outcome [6] | activity change, negative = cytotoxicity [7] 13.3% and 9.03% | activity change, negative = cytotoxicity [8] 11.5% and -1.35% | Potency [9] | activity change, negative = cytotoxicity [10, 21] -5.61% and -0.959% | outcome [11] | caspase-3 activation [12] 1.15% and 0.852% | outcome [13] | outcome [14] | caspase-3 activation [15, 22] -9.48% and -1.66% | Potency [16] | Potency [18] | Potency [19] | max response [20] -4.64% and -4.52%

CC(C)(C)OO
inactive: Potency [1] > 92 µM | Potency [2] > 92 µM | Potency [3] > 92 µM | Potency [4] > 92 µM | Potency [5] > 92 µM | outcome [6] | activity change, negative = cytotoxicity [7] 1.33% and -10.7% | activity change, negative = cytotoxicity [8] -4.73% and 1.03% | Potency [9] | activity change, negative = cytotoxicity [10, 21] -2.92% and -10.1% | outcome [11] | caspase-3 activation [12] 16.6% and 4.19% | outcome [13] | outcome [14] | caspase-3 activation [15, 22] 12.8% and -1.63% | Potency [16] | Potency [18] | Potency [19] | max response [20] -2.75% and -4.99%
4.87% and -13.2%: max response [17]

[O-][Br+2]([O-])O
8.99% and 2.4%: max response [17]
inactive: Potency [1] > 92 µM | Potency [2] > 92 µM | Potency [3] > 92 µM | Potency [4] > 92 µM | Potency [5] > 92 µM | outcome [6] | activity change, negative = cytotoxicity [7] -3.27% and 7.55% | activity change, negative = cytotoxicity [8] 0.18% and -3.06% | Potency [9] | activity change, negative = cytotoxicity [10, 21] -9.6% and -6.64% | outcome [11] | caspase-3 activation [12] -7.93% and -8.01% | outcome [13] | outcome [14] | caspase-3 activation [15, 22] -18.8% and -17.4% | Potency [16] | Potency [18] | Potency [19] | max response [20] 8.01% and -0.25%

O=c1cccc2n1CC1CC2CN2CCCCC12 (centres undefined)
inactive: Potency [16]
